Bioassay records as filed in PubChem BioAssay.
Compounds with a hit are over-represented: about 2.2% of the library has one in this group of screens.
Luminol counter – luminol signal inhibition, Nox1 inhibitor counter-screen; HRP/luminol/H2O2 chemiluminescence counterscreen; inhibition, % at 6.7 µM; actives 0.4% (n = 16,000); also: reference of the scale not given here
PME-1 Maybridge – Maybridge compound blocking human PME-1 | Q9Y570 | recombinant PME-1, FP-Rh probe fluorescence polarization | inhibition, % at 9 µM | actives 0.5% (n = 16,000) | AID 2291; in the data active = inhibition above about 30%
OPRK1 antag MB – blocks the human kappa opioid receptor, Maybridge compounds; AID 652031; OPRK1 cells, antagonist mode, fluorescence readout; inhibition, % at 9 µM; P41145; actives 0.4% (n = 16,000); in the data active = inhibition above about 50%
Target sequence (P41145 whole entry, looked up): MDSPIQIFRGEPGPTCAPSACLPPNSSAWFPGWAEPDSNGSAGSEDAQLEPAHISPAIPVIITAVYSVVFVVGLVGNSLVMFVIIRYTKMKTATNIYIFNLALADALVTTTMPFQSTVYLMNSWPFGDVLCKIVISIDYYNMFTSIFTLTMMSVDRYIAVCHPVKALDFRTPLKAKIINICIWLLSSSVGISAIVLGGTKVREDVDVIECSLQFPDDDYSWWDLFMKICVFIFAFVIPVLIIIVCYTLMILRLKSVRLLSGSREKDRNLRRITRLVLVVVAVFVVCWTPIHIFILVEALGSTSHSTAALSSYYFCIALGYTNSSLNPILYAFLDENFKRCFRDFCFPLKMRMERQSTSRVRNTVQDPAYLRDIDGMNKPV
NOTCH agonist – NOTCH pathway agonism; activation, % at 2.5 µM; NOTCH signaling luciferase reporter cells, luminescence; AID 434982; actives 0.4% (n = 15,000); in the data active = activation above about 2.2%
Nox1 inhibitor – inhibitors of human NADPH oxidase 1 (Nox1); HT29 cells, luminol chemiluminescence ROS; Q9Y5S8; actives 0.81% (n = 16,000); AID 1792; inhibition, % at 6.7 µM
Hits are given with their value; n = inactive; x = not tested or not shown. Rule as the data show it, unless noted: active = inhibition above about 75%; inactive = the rest.

SMILES	Luminol counter	PME-1 Maybridge	OPRK1 antag MB	NOTCH agonist	Nox1 inhibitor
O=C(Nc1ccc(-c2csnn2)cc1)C1CC1	n	n	n	n	n
O=[N+]([O-])c1ccc(-c2cc3cc(Cl)ccc3o2)cc1	n	n	n	n	n
O=C(CSc1cccc(C(F)(F)F)c1)N1CCC(C(F)(F)F)CC1	n	n	n	n	n
CCOC(=O)C1CCN(Cc2cccc(NC(=O)c3cc(C)on3)c2)CC1	n	n	n	n	n
CC1COC(c2cccc([N+](=O)[O-])c2)N1 (stereo not drawn)	n	n	56	n	n
CN1CCN(c2ccc(CNS(=O)(=O)c3cn(C)cn3)cc2)CC1	n	n	n	x	n
c1ccc2c(c1)NC(c1ccc3c(c1)OCO3)O2 (stereo not drawn)	n	n	n	n	80
CCC(CO)Nc1nc2c([nH]1)c(=O)n(C)c(=O)n2C (stereo not drawn)	n	n	n	n	94
CCOC(=O)c1ccc(NC(=O)CSc2ccccn2)cc1	n	n	n	n	n
Nc1nc(NCc2ccccn2)n[nH]1	n	n	n	n	90
Brc1ccc2[nH]ccc2c1	n	n	n	n	n
O=C(NNc1nc(-c2cccs2)cs1)c1ccc(Cl)cc1	n	n	n	n	n
O=C(C1=NNCC1c1ccc2c(c1)OCO2)c1ccc2ccccc2c1 (stereo not drawn)	n	n	n	n	n
N/C(Cc1ccc([N+](=O)[O-])cc1)=N\OC(=O)c1cccs1	n	n	n	n	n
O=C1CNC(=S)N1Cc1ccccc1Cl	n	n	n	2.5	n
O=S(=O)(Nc1ccc(N2CCCCC2)cc1)c1cc(Cl)sc1Cl	n	n	n	n	102
CCCCCCSc1n[nH]c(=S)s1	96	n	n	n	n
COc1cccc(NC(=S)NNc2ccc([N+](=O)[O-])cc2)c1	n	n	n	n	98
CCOC(=O)c1ccc(NC(=S)NC)cc1	n	n	n	2.9	n
CSc1ccc(/C=C/c2onc(C)c2[N+](=O)[O-])s1	n	64	106	n	n
Cc1cn(CCC(=O)NCc2ccc3c(c2)OCO3)c2ccccc12	n	n	n	3.5	n
CCN(CC)c1ccc(N=C2C=CC(=O)c3ccccc32)c(C)c1	n	n	n	n	99
c1ccc2c(c1)Nc1nc3ccccc3nc1O2	n	n	n	n	n
N#C/C(=N\Nc1ccc(OC(F)(F)F)cc1)c1ccccn1	n	n	n	n	n
O=C(N/C(=C\c1ccc(-c2ccc([N+](=O)[O-])cc2)o1)c1nc2ccccc2[nH]1)c1ccccc1	n	n	113	n	n
SMILES	Luminol counter	PME-1 Maybridge	OPRK1 antag MB	NOTCH agonist	Nox1 inhibitor
Cc1ccc(OS(=O)(=O)c2c(Cl)sc(Cl)c2Br)c([N+](=O)[O-])n1	n	40	n	n	n
COc1nc(Nc2ccccc2)nc(OC)n1	n	n	n	n	n
O=[N+]([O-])c1ccc(C2=NN(c3ccccc3)C(c3ccco3)C2)cc1 (stereo not drawn)	n	n	87	n	n
CCc1nc2c([nH]1)c(=O)n(C)c(=O)n2C	n	n	n	n	n
O=C(NCc1ccc2c(c1)OCO2)Nc1csc2ccccc12	n	n	n	n	n
O=[N+]([O-])c1ccc(S(=O)(=O)c2cc(Cl)ccc2Cl)[n+]([O-])c1	n	n	n	3.6	n
CCOC(=O)c1ccc(NC(=O)C(=S)NCc2ccccc2)cc1	n	n	n	n	n
C=CCn1c(CSc2ccccc2[N+](=O)[O-])n[nH]c1=S	80	n	n	n	n
S=C(NNc1c(Cl)cncc1Cl)Nc1ccc(Cl)cc1Cl	n	n	62	n	n
O=S(=O)(c1ccc(Cl)s1)N1CCN(C(c2ccccc2)c2ccccc2)CC1	n	n	n	6.4	n
CCN(CC)c1ccc(NS(=O)(=O)c2ccc(F)cc2)cc1	n	n	n	n	102
O=[N+]([O-])c1ccc(NC(=S)Nc2cccc(C(F)(F)F)c2)cc1	n	n	n	n	n
OCCCNNC(=S)Nc1ccc(Cl)cc1Cl	n	n	n	n	n
O=C(CN1CCN(c2ccc(C(F)(F)F)cn2)CC1)c1cc2ccccc2o1	n	n	n	n	n
CC(C)=C1C2C=CC1c1ccccc12	n	n	n	n	n
O=C1CNC(=S)N1Cc1ccccn1	n	n	n	n	n
Cc1cc(NC(=O)CSc2n[nH]c(=O)n2-c2ccc3c(c2)OCCO3)n(-c2ccccc2)n1	n	n	n	2.2	n
Nc1c(C(=O)c2ccccc2)sc2nsc(SCCN3CCCC3)c12	n	n	76	n	n
C=CCn1c(-c2ccccc2)n[nH]c1=S	97	n	n	n	n
CCOC(=O)C1CCN(Cc2cccc(NC(=O)c3cccs3)c2)CC1	n	n	50	n	n
Cc1cc(C(=O)Nc2ccc3c(c2)OCCO3)no1	n	n	n	n	n
CSc1nc(NS(=O)(=O)c2cc(Cl)sc2Cl)nn1C	n	n	n	n	n
O=C(c1cccc2c1OCCCO2)N1CCSCC1	n	n	n	n	n
C#Cc1cccc(-n2nnc(C(=O)OCC)c2C)c1	n	n	n	n	n
COC(=O)C/C(=N\Nc1cc(C(F)(F)F)cc(C(F)(F)F)c1)C(=O)OC	n	n	n	n	n
SMILES	Luminol counter	PME-1 Maybridge	OPRK1 antag MB	NOTCH agonist	Nox1 inhibitor
CCC(C)(C)C1CCc2c(sc(NC(=O)c3ccccc3C(=O)O)c2C#N)C1 (stereo not drawn)	n	33	n	n	n
O=C(Nc1ccc(Cl)c(Cl)c1Cl)c1ccco1	n	n	n	x	n
O=C1c2ccccc2C(=O)c2c(O)ccc(O)c21	n	40	n	n	n
COc1cccc(C(=O)CSc2nsc(SCC(=O)c3cccc(OC)c3)c2C#N)c1	n	n	n	n	88
O=C(Oc1cccc2c1C(=O)C=CC2=O)c1ccccc1	n	34	n	n	n
CC(=O)Nc1cccc(OCCCNC(=O)C2CCCCC2)c1	n	n	n	n	n
Cc1noc(/C=C/c2ccco2)c1[N+](=O)[O-]	n	n	n	n	n
COc1ccc(-n2c(-c3cccs3)n[nH]c2=S)cc1	98	n	n	n	n
COc1c(C(N)=O)csc1Br	n	n	n	n	n
Fc1ccc2nc(-c3ccc(Cl)c(Cl)c3)cnc2c1	n	n	n	n	n
CCn1c(-c2cccs2)n[nH]c1=S	100	n	n	n	n
Nc1nc(NCc2cccnc2)n[nH]1	n	n	n	n	77
Cc1ccc(S(=O)(=O)NC(=O)Oc2ccc(-c3csnn3)cc2)cc1	103	n	n	n	n
NC(C(=O)O)C(C(F)(F)F)C(F)(F)F (stereo not drawn)	n	n	n	n	n
CC(C)(C)c1csc(NNC(=O)c2ccc(Cl)cc2)n1	n	n	n	n	85
O=C(C1CC1)N1CCN(c2ncnc3scc(-c4ccccc4)c23)CC1	n	n	n	n	n
C/C(=N\Nc1ccccc1)c1cc2cc(Br)ccc2oc1=O	n	n	n	n	n
c1ccc2c(c1)Nc1nc3ccccc3nc1N2	n	n	n	n	85
CN1CCN(c2ccc(NC(=O)Nc3ccc(C(F)(F)F)cc3)cc2)CC1	n	36	n	n	n
Cn1nc(-c2ccccc2)c(O)c(N=Nc2ccccc2)c1=O	n	n	n	n	97
